# Results reported in PubChem BioAssay AID588350 (The Scripps Research Institute Molecular Screening Center, 2011).
# The campaign covered roughly 1,900 compounds. About 1,200 (63%) were called active.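 The calls were made as follows: active = mean activation above the mean of solvent-only control wells plus 3 SD (cut at about 22% in these data); inactive = the rest.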 So high a share suggests a set chosen from earlier hits. Only a selection was taken, and actives are over-represented in it overall.
# Test: frataxin GAA30 reporter activation – cell-based, luminescence, HEK293, lucGAA30, triplicate, counter-screen for GAA850 frataxin promoter activator project, confirmation (AID 588350);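 also: counterscreen of GAA850 promoter hits where activity marks nonselective or luminescence artifacts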
# Conditions: HEK293 lucGAA30 FXN promoter luciferase, 24 h; at 6 µM; hits give high values
row,Compound,activation
1,CC(C)(C)c1ccc(OC(=O)N2CCCCC2)cc1,101% (active)
